Laboratory results as given in the supplement of paper PMC3545927.
This is one part of the list. No count for the full screen is at hand.

B1: HC152 (peptide)
chain: CAEVVTDTWVAGNASASA
B2: HC69 (peptide)
chain: CATTPCHGSWAGNASASA
B3: FS-952 (peptide)
chain: CARLVRPRRSAGNASASA
B4: FS-660 (peptide)
chain: CAGTWRPRRSAGNASASA
B5: HC2403 (peptide)
chain: CAEVPCHRPAAGNASASA
B6: HC2348 (peptide)
chain: CAEVWCHRPSAGNASASA
B7: HC966 (peptide)
chain: CALIRLKPTLAGNASASA
B8: HC1467 (peptide)
chain: CAFQYSPGQRAGNASASA
B9: FS-1655 (peptide)
chain: CARYQRRSRSAGNASASA
B10: HC1480 (peptide)
chain: CAYDTRCFDSAGNASASA
B11: FS-111 (peptide)
chain: CAYRRRPPRSAGNASASA
B12: FS-1296 (peptide)
chain: CAYRRRRSRSAGNASASA
B13: FS-1440 (peptide)
chain: CAYRYRRRRSAGNASASA
B14: FS-393 (peptide)
chain: CAYRKRQCRSAGNASASA
B15: HC45 (peptide)
chain: CATTPISGSWAGNASASA
B16: HC2485 (peptide)
chain: CASLPCSAHLAGNASASA
B17: HC1693 (peptide)
chain: CAMRECSQHLAGNASASA
B18: HC2277 (peptide)
chain: CASLEVVTSTAGNASASA
B19: FS-1875 (peptide)
chain: CAYIPRILGPAGNASASA
B20: HC2237 (peptide)
chain: CAEVVTSTSVAGNASASA
B21: FS-1611 (peptide)
chain: CARYIRSERSAGNASASA
B22: HC185 (peptide)
chain: CATRKTSERSAGNASASA
B23: HC1865 (peptide)
chain: CATTLCSGSWAGNASASA
B24: HC66 (peptide)
chain: CATTPCFGSWAGNASASA
B25: FS-2698 (peptide)
chain: CARKRRAPLAAGNASASA
B26: FS-2974 (peptide)
chain: CARKRRRQHGAGNASASA
B27: FS-2493 (peptide)
chain: CARKRRAPHGAGNASASA
B28: FS-2738 (peptide)
chain: CARPFRQVLAAGNASASA
B29: FS-2973 (peptide)
chain: CARKRRKGKAAGNASASA
B30: HC844 (peptide)
chain: CALSTTGEIPAGNASASA
B31: FS-2067 (peptide)
chain: CARRKRAGGGAGNASASA
B32: FS-1918 (peptide)
chain: CARRKRFPGKAGNASASA
B33: FS-1969 (peptide)
chain: CARRKRRHHKAGNASASA
B34: FS-2228 (peptide)
chain: CARRKRIVGGAGNASASA
B35: FS-2457 (peptide)
chain: CARSCRILHKAGNASASA
B36: FS-2516 (peptide)
chain: CARRKRRQTGAGNASASA
B37: FS-3054 (peptide)
chain: CARRKRLRHRAGNASASA
B38: FS-2402 (peptide)
chain: CARRKRKSQRAGNASASA
B39: HC2275 (peptide)
chain: CAHLEVVTSTAGNASASA
B40: HC2470 (peptide)
chain: CAVTPCSAHLAGNASASA
B41: HC683 (peptide)
chain: CATSLTGRDKAGNASASA
B42: HC1950 (peptide)
chain: CAVCTTPCSGAGNASASA
B43: HC820 (peptide)
chain: CAHSTDATSIAGNASASA

Molecular target: furin, P09958
Assay: furin cleavage Z-score vs untreated control; higher = more cleavage, active = 3.5 or more, inactive = 1 or less, 8 variable residues between constant flanks
Experimental: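 Multiplexed peptide-cDNA fusion cleavage assay. 8-mer variable peptides flanked by constant Cys-Ala (N-term) and Ala-Gly-Asn-Ala-Ser-Ala-Ser-Ala (C-term) and conjugated to a cDNA oligonucleotide were bead-immobilised via the N-terminus. They were treated with purified furin at a 1:10 enzyme:substrate ratio in 50 mM HEPES pH 7.5, 1 mM CaCl2, 100 mM NaCl for 7.5, 15 or 30 min. Released cDNA was counted by next-generation sequencing, and log counts versus no-furin controls were lowess-adjusted and converted to robust Z-scores.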

Sequence of furin, P09958 (P09958 whole entry): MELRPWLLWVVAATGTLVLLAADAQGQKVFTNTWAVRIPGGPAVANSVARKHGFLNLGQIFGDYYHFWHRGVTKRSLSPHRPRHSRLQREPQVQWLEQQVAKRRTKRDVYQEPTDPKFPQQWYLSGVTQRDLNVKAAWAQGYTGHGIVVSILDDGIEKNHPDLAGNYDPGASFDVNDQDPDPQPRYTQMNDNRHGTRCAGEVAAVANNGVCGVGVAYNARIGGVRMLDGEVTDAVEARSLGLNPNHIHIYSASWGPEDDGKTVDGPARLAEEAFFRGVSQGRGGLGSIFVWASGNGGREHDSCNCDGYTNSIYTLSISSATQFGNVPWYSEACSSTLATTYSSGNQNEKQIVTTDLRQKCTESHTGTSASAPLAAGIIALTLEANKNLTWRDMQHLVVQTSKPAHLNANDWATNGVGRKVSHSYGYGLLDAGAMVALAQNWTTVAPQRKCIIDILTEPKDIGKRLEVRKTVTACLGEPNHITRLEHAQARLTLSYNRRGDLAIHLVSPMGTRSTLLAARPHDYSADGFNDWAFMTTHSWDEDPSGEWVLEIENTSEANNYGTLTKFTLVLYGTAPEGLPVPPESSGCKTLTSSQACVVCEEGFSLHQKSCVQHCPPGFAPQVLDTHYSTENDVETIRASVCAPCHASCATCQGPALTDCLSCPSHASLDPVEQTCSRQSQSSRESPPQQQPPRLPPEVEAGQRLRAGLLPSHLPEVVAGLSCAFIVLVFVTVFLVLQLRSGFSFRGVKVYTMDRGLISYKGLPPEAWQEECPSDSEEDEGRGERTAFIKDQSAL

Row | Sequence | furin cleavage Z-score (7.5 min) | furin cleavage Z-score (15 min) | furin cleavage Z-score (30 min)
1 | B1 | -0.985 (inactive) | 0.416 (inactive) | -1.25 (inactive)
2 | B2 | 1.47 | 0.142 (inactive) | 1.5
3 | B3 | 13.4 (active) | 14.2 (active) | 10.3 (active)
4 | B4 | 10.9 (active) | 11.6 (active) | 7.85 (active)
5 | B5 | -1.55 (inactive) | 0.357 (inactive) | -0.33 (inactive)
6 | B6 | 0.218 (inactive) | 0.0316 (inactive) | 0.64 (inactive)
7 | B7 | -1.19 (inactive) | -1.25 (inactive) | 0.404 (inactive)
8 | B8 | -0.221 (inactive) | -0.464 (inactive) | -2.47 (inactive)
9 | B9 | 7.45 (active) | 7.54 (active) | 8.29 (active)
10 | B10 | -1.56 (inactive) | 0.436 (inactive) | 0.927 (inactive)
11 | B11 | 1.85 | 1.04 | 0.965 (inactive)
12 | B12 | 7.22 (active) | 8.22 (active) | 6.95 (active)
13 | B13 | 4.89 (active) | 5.22 (active) | 3.7 (active)
14 | B14 | 5.64 (active) | 5.62 (active) | 3.16
15 | B15 | -0.899 (inactive) | -0.739 (inactive) | -0.823 (inactive)
16 | B16 | -0.663 (inactive) | 0.376 (inactive) | 0.512 (inactive)
17 | B17 | -1.86 (inactive) | 1.41 | 0.442 (inactive)
18 | B18 | -0.584 (inactive) | -0.0293 (inactive) | 0.688 (inactive)
19 | B19 | -0.849 (inactive) | -0.994 (inactive) | -2.27 (inactive)
20 | B20 | 0.559 (inactive) | -1.07 (inactive) | -1.09 (inactive)
21 | B21 | 6.49 (active) | 8.32 (active) | 8.42 (active)
22 | B22 | 0.0798 (inactive) | 1.75 | 1.32

Row | Sequence | furin cleavage Z-score (7.5 min) | furin cleavage Z-score (15 min) | furin cleavage Z-score (30 min)
23 | B23 | -0.162 (inactive) | -0.533 (inactive) | 0.486 (inactive)
24 | B24 | 0.204 (inactive) | 0.119 (inactive) | -0.471 (inactive)
25 | B25 | 6.06 (active) | 7.82 (active) | 7.26 (active)
26 | B26 | -0.939 (inactive) | -0.0293 (inactive) | 0.389 (inactive)
27 | B27 | 4.63 (active) | 5.64 (active) | 5.6 (active)
28 | B28 | -0.792 (inactive) | 0.095 (inactive) | -0.451 (inactive)
29 | B29 | -1.27 (inactive) | 1.85 | 0.732 (inactive)
30 | B30 | 0.383 (inactive) | -0.16 (inactive) | 0.771 (inactive)
31 | B31 | 4.24 (active) | 4.92 (active) | 5.33 (active)
32 | B32 | 0.56 (inactive) | 2.63 | 3.28
33 | B33 | 1.16 | 4.53 (active) | 5.66 (active)
34 | B34 | 0.169 (inactive) | 1.22 | 2.08
35 | B35 | 0.718 (inactive) | 0.25 (inactive) | 0.502 (inactive)
36 | B36 | 8.82 (active) | 9.35 (active) | 7.88 (active)
37 | B37 | -0.105 (inactive) | -0.397 (inactive) | -1.97 (inactive)
38 | B38 | 1.07 | 2.8 | 3.58 (active)
39 | B39 | -0.0236 (inactive) | -0.0472 (inactive) | -0.103 (inactive)
40 | B40 | -2.91 (inactive) | -0.94 (inactive) | -1.39 (inactive)
41 | B41 | 0.711 (inactive) | 0.726 (inactive) | 0.633 (inactive)
42 | B42 | -1.68 (inactive) | 1.7 | 0.388 (inactive)
43 | B43 | 0.202 (inactive) | -1.29 (inactive) | 0.297 (inactive)
